The values below come from PubChem BioAssay.

Structures are written as SMILES.

Test [1] concerns Human papillomavirus type 1a protein E7 (residues 44-93). Nature of the test: small molecules binding HPV E7 44-93 – biochemical, small-molecule microarray, residues 44-93, 635 nm fluorescence, primary screen (AID 1108).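 Note: E7 fragment applied at 1 µg/mL in TBST for 1 h at 4 C; score combines spot fluorescence with its signal to noise ratio.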 The following applies: fluorescence 635 nm, higher = more signal.
The nature of test [2]: hepatitis C replication reporter changes, two-sided – Huh7 cells, luciferase reporter, HCV replication inhibitor project, primary screen (AID 1109).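 Note: huh7 hepatoma cells harbouring a luciferase neomycin HCV replicon reporter; luciferase luminescence as measure of HCV replicon replication; test concentration not given here.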 Conditions: Huh7 HCV replicon luciferase reporter, 48 h; higher = more signal.
The target of test [3] is Left-right determination factor 2 (Homo sapiens) (UniProt O00292). Nature of the test: small molecules binding LEFTY2 protein – biochemical, small-molecule microarray, 635 nm fluorescence scan, primary screen (AID 1110). Conditions: higher = more signal.
Sequence of Left-right determination factor 2 (Homo sapiens) (O00292 whole entry, looked up): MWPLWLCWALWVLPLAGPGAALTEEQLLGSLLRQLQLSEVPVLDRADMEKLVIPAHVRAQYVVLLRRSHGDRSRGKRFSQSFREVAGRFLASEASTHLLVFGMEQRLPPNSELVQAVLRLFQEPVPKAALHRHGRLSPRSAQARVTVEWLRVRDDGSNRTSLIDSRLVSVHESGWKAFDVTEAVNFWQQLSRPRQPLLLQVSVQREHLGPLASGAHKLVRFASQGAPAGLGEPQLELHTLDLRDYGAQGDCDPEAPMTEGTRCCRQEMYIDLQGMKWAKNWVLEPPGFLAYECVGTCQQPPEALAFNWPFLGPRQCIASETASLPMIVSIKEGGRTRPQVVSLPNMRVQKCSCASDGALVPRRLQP
Test [4] concerns the target Calmodulin-1 (Homo sapiens) (UniProt P0DP23). Nature of the test: small molecules binding calmodulin-1 with EGTA – biochemical, small-molecule microarray, Cy5-labelled CALM1, profiling panel (AID 1111).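 Note: labelled calmodulin applied in Tris saline Tween buffer holding calcium plus EGTA and DTT.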 The following applies: Cy5-CALM1 binding fluorescence, higher = more signal.
Test [5] has the same target. Nature of the test: small molecules binding Ca-loaded calmodulin-1 – biochemical, small-molecule microarray, Cy5-labelled CALM1, plus calcium, artefact control for SMM control-protein annotation, profiling panel (AID 1112).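 Note: score merges spot fluorescence with signal to noise from triplicate slides.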 The following applies: Cy5-CALM1 binding fluorescence, higher = more signal.
Test [6] in a line: probe aWnt5a binding to arrayed compounds – biochemical, biotinylated probe, 635/667 nm fluorescence, primary screen (AID 1113).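 Note: score merges 667 nm fluorescence intensity with signal-to-noise per printed feature.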 The following applies: small-molecule microarray, higher = more signal.
Test [7] is described as follows: probe aShh binding to arrayed compounds – biochemical, biotinylated probe, 635/667 nm fluorescence, primary screen (AID 1114).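 Note: probe is biotin-labelled aShh protein from a stem cell growth factor screen; measures binding of labelled protein to compounds printed on the slide; score merges feature fluorescence at 667 nm with signal-to-noise.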 Conditions: small-molecule microarray, higher = more signal.
A short description of test [8]: probe aNog binding to arrayed compounds – biochemical, biotinylated probe, 635/667 nm fluorescence, primary screen (AID 1115).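 Note: probe is biotinylated aNog protein used at 0.15 µg/mL for 1 h at 4 C; z-score combines 667 nm fluorescence of each spot with its signal to noise.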 Conditions: small-molecule microarray, higher = more signal.
Test [9] deals with Torsin-1A-interacting protein 1 (Homo sapiens) (UniProt Q5JTV8). Nature of the test: compound microarray binding of lysate hLAP1 – cell lysate, small-molecule microarray, COS7 lysate, 635/667 nm fluorescence, primary screen (AID 1116). The following applies: 635 nm fluorescence, higher = more signal.
Sequence of Torsin-1A-interacting protein 1 (Homo sapiens) (Q5JTV8 whole entry, looked up): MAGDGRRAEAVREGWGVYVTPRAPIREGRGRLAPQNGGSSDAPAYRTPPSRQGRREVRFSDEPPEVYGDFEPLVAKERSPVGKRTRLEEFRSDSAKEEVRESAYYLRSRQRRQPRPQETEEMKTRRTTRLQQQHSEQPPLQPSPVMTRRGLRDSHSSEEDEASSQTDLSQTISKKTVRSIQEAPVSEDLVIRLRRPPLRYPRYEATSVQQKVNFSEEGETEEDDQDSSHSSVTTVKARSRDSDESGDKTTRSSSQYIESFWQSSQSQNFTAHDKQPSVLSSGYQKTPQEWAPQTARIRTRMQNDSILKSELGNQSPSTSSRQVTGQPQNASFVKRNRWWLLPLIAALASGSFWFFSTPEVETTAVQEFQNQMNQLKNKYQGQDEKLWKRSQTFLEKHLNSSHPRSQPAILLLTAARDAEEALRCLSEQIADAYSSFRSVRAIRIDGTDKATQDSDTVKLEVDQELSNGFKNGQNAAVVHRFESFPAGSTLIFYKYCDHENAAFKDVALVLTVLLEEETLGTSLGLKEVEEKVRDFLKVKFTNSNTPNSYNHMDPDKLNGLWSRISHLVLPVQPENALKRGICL
In test [10] the target is Alpha-bungarotoxin (Bungarus multicinctus) (UniProt P60615). Nature of the test: compounds binding labelled alpha-BTX control protein – biochemical, small-molecule microarray, Alexa647 label, 635/667 nm fluorescence, artefact control for SMM control protein annotation, profiling panel (AID 1117). The following applies: alpha-BTX-A647 binding fluorescence, higher = more signal.
Sequence of Alpha-bungarotoxin (Bungarus multicinctus) (P60615 whole entry, looked up): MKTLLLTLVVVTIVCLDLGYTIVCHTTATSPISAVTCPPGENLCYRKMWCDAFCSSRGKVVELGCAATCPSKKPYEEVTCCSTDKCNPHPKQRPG

In the case of `CN(C)CCCC[C@@H]1NC(=O)[C@H]2C[C@@H](C(=O)NCCCCCCN)[C@@H](c3ccc(O)cc3)N2C1=O`, the composite z-score in test [1] worked out at 1.23; in [3] it was 1.48; in test [4], 1.67; in test [5], 0.921; in [6] it was 0.257; in [7] it was 0.109. Further, the values for the composite z-score in test [8], in test [9] and in test [10] were 1.59, 1.74 and 2.75, respectively. In [2], the z-score came to 0.251.

In the case of `COc1cccc(-c2cccc(=O)o2)c1`, the composite z-score in [1] is -1.17; in test [3], 0.361; in test [4], -0.753; in [5], -0.454; in test [6] it was 0.153; in [7], 0.475. The composite z-score in [8] was 0.192; in test [9], 0.628; in test [10], 0.141. The same molecule displayed a z-score in test [2] of 0.473.

As to `COc1cc2c(cc1O)C(c1cccs1)N(C)CC2` (stereo not given), the composite z-score is -1.61 in test [1]; -0.496 in test [3]; -0.705 in test [4]; 0.423 in test [5]; -0.126 in test [6]; -0.2 in test [7]. Moreover, the composite z-score was -0.215 in test [8], -0.205 in [9] and -0.759 in [10]. The molecule further yielded a z-score in [2] of 0.159.

Turning to `[N-]=[N+]=Nc1ccccc1[C@H]1OC(c2ccc(OCCCO)cc2)=N[C@@]1(CCS(=O)(=O)c1ccccc1)C(=O)NCC(O)CO` (stereo not given in full), the composite z-score in test [1] is 1.46; in test [3], -0.671; in [4] it was 1.15; in test [5] it was 0.211; in [6] it was 0.027; in test [7], 0.0611. In addition, the composite z-score was -0.62 in [8], 1.93 in [9] and 1.21 in [10]. Besides, the z-score in test [2] was -0.604.

With `COC(=O)[C@@]1(Cc2ccc(OC)cc2)[C@H]2c3cc(C(=O)N(C)C)n(C)c3C[C@H]2CN1C(=O)c1ccccc1`, the composite z-score in test [1] is 1.45; in test [3], -0.239; in test [4], 2.01; in [5], 0.749; in test [6], 0.0337; in [7], 0.527. Also, the composite z-score was 2.11 in [8], 1.15 in [9] and 0.696 in [10]. The z-score in test [2] is -2.62.

Regarding `C=CCOC(=O)[C@H]1[C@@H]2C(=O)O[C@@H](c3ccccc3)[C@@H](c3ccccc3)N2[C@@H](c2ccc(OCCOC(=O)[C@H]3C[C@H]4C(=O)N[C@@H](CCCCNC(C)=O)C(=O)N4[C@H]3c3ccc(O)cc3)cc2)[C@]12C(=O)Nc1ccc(I)cc12`, the composite z-score is 0.804 in test [1]; 0.418 in test [3]; 0.124 in test [4]; -0.732 in [5]; -0.0236 in test [6]; 0.123 in [7]. The values for the composite z-score in test [8], in test [9] and in test [10] were -0.238, 0.612 and 0.963, respectively. The z-score in test [2] was -3.26.

As to `CCCCC(CC)C(O)C1C=CC2C(=O)N(Cc3ccccc3)C(=O)C2N1n1cnnc1` (stereo not given), the composite z-score was 0.281 in test [1]; -0.729 in test [3]; -0.0327 in [4]; -0.658 in test [5]; -0.124 in [6]; -0.153 in test [7]. For the same molecule, the composite z-score in test [8] is -0.127; in [9], -0.0742; in test [10], 0.308. For the same molecule, the z-score in test [2] came out at 0.137.

On to `CCc1cccc(NC(=O)O[C@H]2[C@H](OC(=O)Nc3ccccc3-c3ccccc3)[C@@H](OC(=O)Nc3ccccc3-c3ccccc3)[C@@H](OC)O[C@@H]2CO)c1`, for which the composite z-score was 1.52 in test [1]; 0.3 in test [3]; 1.71 in test [4]; -0.0011 in test [5]; 0.0839 in test [6]; 0.432 in [7]. The composite z-score in [8] turned out to be 0.572; in test [9] it was 1.47; in test [10], 1.53. Moreover, in test [2], the z-score is -3.79.

For `C=C(CCCC)/C(=C/C[C@H](OC(=O)c1ccncc1)c1ccccc1OCCO)c1cnc2ccccc2c1`, the composite z-score is 1.13 in [1]; 0.274 in test [3]; 0.154 in [4]; -0.666 in test [5]; -0.096 in [6]; -0.0977 in test [7]. For the same molecule, the composite z-score in [8] is -0.0428; in test [9], 0.634; in test [10] it was 0.527. In addition, the z-score in test [2] is -2.82.

As for `C=CCNC(=O)[C@@H]1[C@H]2C(=O)O[C@H](c3ccccc3)[C@H](c3ccccc3)N2[C@H](c2ccc(O)cc2)[C@@]12C(=O)Nc1ccc(C#CCNC(N)=O)cc12`, the composite z-score was 1.28 in test [1]; -1.09 in test [3]; -0.0555 in test [4]; -0.28 in test [5]; -0.124 in test [6]; 0.157 in test [7]. The composite z-score in test [8] was -0.125; in [9], 1.4; in [10], -0.234. In addition, in [2], the z-score was -0.365.

For `C[N+](C)(C)CCCCCCNC(=O)[C@@H]1C[C@@H]2C(=O)N[C@@H](Cc3ccccc3)C(=O)N2[C@@H]1c1cccc(OCCO)c1`, the composite z-score in test [1] was 0.44; in test [3] it was 0.542; in test [4], -0.637; in [5], -0.792; in [6] it was -0.107; in [7], -0.0813. The composite z-score in test [8] is -0.364; in test [9] it was 1.22; in test [10], 1.24. In test [2], this molecule registered a z-score of 0.137.

For the molecule `C=CCNC(=O)[C@@H]1[C@H]2C(=O)O[C@H](c3ccccc3)[C@H](c3ccccc3)N2[C@H](c2ccc(OCCO)cc2)[C@@]12C(=O)Nc1ccc(C#CCC(C(=O)OC)C(=O)OC)cc12`, the composite z-score in test [1] is 0.637; in [3], 0.608; in test [4] it was 0.263; in [5], -0.224; in test [6] it was 0.105; in test [7], 0.147. For the same molecule, the figures for the composite z-score in test [8], in test [9] and in test [10] were 0.914, 1.19 and 1.8, respectively. The z-score in test [2] was -2.18.

`CC(C)=CCN[C@H](CO)c1ccccc1`: the composite z-score in [1] is 0.318; in [3], 0.422; in test [4] it was -0.644; in test [5], -0.881; in [6] it was -0.13; in [7] it was 0.0048. Also, the values for the composite z-score in test [8], in test [9] and in test [10] were -0.278, 0.157 and 0.189, respectively. For the same molecule, the z-score in test [2] was -1.76.
